HCV inh: qHTS Assay for Inhibitors of Hepatitis C Virus (HCV); Huh7.5.1 HCVcc-Cre infection, luciferase reporter, 44 h; Potency, µM (doses to about 41.8 µM), without a hit: at the top dose activity change, negative = inhibition, usual class: inhibitors; 340,000 tested, 3.4% active; active = well fitted inhibition curve with a large enough effect; inconclusive = small, poorly fitted or top-dose-only effect, or another doubt; inactive = no such curve, though single readings can be large or run the other way; also: potency is read from the fitted curve at half-maximal effect; % is scaled to controls: 0 for no effect and ±100 for the full control effect
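Luciferase read-out (15 sec integration) after a 15 min room-temperature substrate step quantifies HCVcc-Cre infection. Cells, 1,000 per well, had compound added 4 h post-plating, then virus at ~0.5 moi, and were cultured 44 h.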
LASV entry inh: qHTS for Inhibitors of binding or entry into cells for Lassa Virus; Potency, µM (top dose mostly 37.9 µM), for inactives: top-dose activity change, negative = inhibition, actives largely listed as inhibitors; AID 540256, 2011; Lassa virus pseudotype entry inhibition, cell reporter; 300,000 tested, 1.2% active; calls by dose curve; tested in HEK293 cells; also: potency is read from the fitted curve at half-maximal effect; % is scaled to controls: 0 for no effect and ±100 for the full control effect; nearly all actives have a fitted effect of over 50% in size
MARV entry inh: qHTS for inhibitors of binding or entry into cells for Marburg Virus; Marburg virus pseudotyped entry inhibition, cell reporter; Potency, µM (doses to about 37.8 µM), for the others: top-dose activity change, negative = inhibition, usual class: inhibitors; 300,000 tested, 1.8% active; AID 540276, 2011; calls by dose curve; tested in HEK293 cells; also: potency is read from the fitted curve at half-maximal effect; % is scaled to controls: 0 for no effect and ±100 for the full control effect
Shiga toxin inh: A qHTS for Small Molecule Inhibitors of Shiga Toxin; 290,000 tested, 9.2% active; Vero cells, Shiga toxin protein synthesis inhibition reporter; inhibition, % at 38.7 µM; AID 2315, 2010; in the data active = inhibition mostly above about 28%, no sharp cut-off; inactive = mostly below about 43%; also: 0% is about no effect
CHX counter: Cycloheximide Counterscreen for Small Molecule Inhibitors of Shiga Toxin; cell reporter, cycloheximide protein synthesis inhibition counterscreen; max response, %; 300,000 tested, 12% active; in the data active = max response mostly above about 13%, no sharp cut-off; inactive = mostly below about 14%; also: read at 38.3 µM for the half of the compounds with a filed dose; 0% is about no effect
FMDV inh: High Throughput Screening for Foot and Mouth Disease Virus Antivirals | 410,000 tested, 1.2% active | AID 1159524, 2015 | Potency, µM (top dose mostly 57.9 µM), for inactives: at the top dose activity change, negative = inhibition, actives largely listed as inhibitors | FMDV antiviral cell-based qHTS; calls by dose curve; tested in HEK293T cells; also: read-out not given here; potency is read from the fitted curve at half-maximal effect; % is scaled to controls: 0 for no effect and ±100 for the full control effect; nearly all actives have a fitted effect of over 45% in size
* = called active by the depositor; u = inconclusive; x = no result given; [ ] = dose if it differs, or a comment. Shown are actives, neighbours in structure and some others; about 13% of the full set was active somewhere.

SMILES	HCV inh	LASV entry inh	MARV entry inh	Shiga toxin inh	CHX counter	FMDV inh
CCCCn1nnnc1C1(C)CCC(=O)N1Cc1ccc(F)cc1 (stereo not drawn)	x	x	x	x	x	-19.3%
CC/C(Cc1ccccc1)=N\NC(=O)c1cc(C)oc1C	30.9%	21.6%	1.2%	1.1	-2.0	-6.8%
NC(=O)CSCc1c(Cl)cccc1Cl	4.2%	3.1%	22.1%	2.7	-2.1	x
CCOC(=O)c1cc2nc(-c3ccccc3)cc(C)n2n1	u	10.5%	-2.5%	x	-3.4	-13.9%
COc1ccc(S(=O)(=O)NC(C)C(=O)NCc2cccnc2)cc1Cl (stereo not drawn)	7.6%	22.4%[46.1 µM]	15.6%[46.1 µM]	-5.7	-6.8	15.1%
N#Cc1sc2nc3c(cc2c1N)CCCC3	1.5%	-0.7%	u	26.9	23.3*	0.3%
Cc1ccc(O)c(NC(=O)c2cc(-c3ccc4c(c3)OCO4)on2)c1	x	2.5%[46.1 µM]	13.7%[46.1 µM]	x	x	20.4%
CC(C)(C)Cc1nnc(NC(=O)c2ccco2)s1	17.1%	x	x	42.2*	32.4*	32.6%
O=C(N/N=C/c1ccccc1[N+](=O)[O-])c1ccncc1	3.2%	0.0%[46.1 µM]	30.4%[46.1 µM]	39.7*	20.9*	23.6%
S=C(NC1CCCC1)N1CCN(C/C=C/c2ccccc2)CC1	10µM*	-20.7%[46.1 µM]	u	-8.0	0.9	u
O=C(Nc1ccccc1F)c1ccc2snnc2c1	6.8%	x	x	60.2*	37.8*	45.7%
Cc1sc(NC(=O)C2CCCCC2C(=O)O)c(C(N)=O)c1-c1ccccc1 (stereo not drawn)	7.8%	-8.9%	u	40.5*	38.0*	5.6%
Cc1ccccc1-c1ncc(CN2CCN(C3CCCCC3)C(CCO)C2)cn1 (stereo not drawn)	-5.4%	x	x	16.4	22.4*	-6.2%
COc1ccc(O)c(C2Nc3ccccc3-n3c(-c4ccccc4)c4c(=O)n(C)c(=O)n(C)c4c32)c1 (stereo not drawn)	x	9.9%[46.1 µM]	2.1%[46.1 µM]	x	x	39.8µM*
Cc1cccc(C)c1NC(=O)CN(C)C(=O)c1cccc(S(=O)(=O)N2CCN(c3ccccc3)CC2)c1	x	-25.1%	-7.2%	1.3	-1.1	-7.2%
Cn1cccc1/C=C1\SC(=Nc2ccccc2)NC1=O	7.94µM*	x	x	85.4*	44.3*	59.7%
COc1cc(/C=C/c2ccc3c(Br)cc(Br)c(O)c3n2)ccc1O	8.91µM*	x	x	-5.0	-2.2	u
CCNC(=S)N/N=C1\CCCCc2ccccc21	-4.7%	-23.1%	1.3%	7.8	-0.7	-23.1%
COc1cc(C(=O)OCC(=O)N(C)Cc2ccccc2)cc(OC)c1OC	-23.2%	-4.2%	-2.7%	3.6	-1.9	-7.9%
CCOC(=O)C1CCCN(C(=O)c2cccnc2Oc2ccccc2)CC1 (stereo not drawn)	x	x	x	x	x	-1.6%
CCOc1ccc2c(c1)S/C(=C\c1cccs1)C(=O)N2	-13.4%	x	x	68.7*	31.4*	83.1%
COc1cccc(N2C(=O)/C(=C/c3ccc(C)o3)C(=O)NC2=S)c1	16.6%	x	x	12.1	0.6	17.8µM*
O=[N+]([O-])c1ncn(C23CC4CC(CC(C4)C2)C3)n1	13.2%	15.0%	-3.6%	-0.4	-1.5	-18.9%
COc1cccc(-c2nnc(SCC(=O)Nc3cc(C)on3)o2)c1	23.0%	-8.3%	-15.1%	53.5	24.5*	19.1%
COc1ccc(OC)c(NC(=O)CSc2n[nH]c(-c3cccnc3)n2)c1	-15.3%	-7.0%	4.5%[46.1 µM]	-3.7	-3.3	-14.5%
SMILES	HCV inh	LASV entry inh	MARV entry inh	Shiga toxin inh	CHX counter	FMDV inh
COc1ccc(N2CCN(C(=O)CCNS(=O)(=O)c3cc(Br)cnc3N)CC2)cc1	-0.9%	x	x	-5.7	24.6	-6.8%
COc1cccc(/C(N)=N/OC(=O)Cc2ccccc2[N+](=O)[O-])c1	-16.1%	-24.7%[46.1 µM]	u	113.3*	26.8*	34.5%
COc1ccc(SC[C@H](CC(C)C)N2CCN(CCc3ccccc3)CCC2=O)cc1	-23.1%	x	x	43.9*	12.7*	0.8%
CCOC(=O)c1[nH]c(C)c(C(=O)Nc2ccc(F)cc2)c1C	-5.6%	x	x	7.1	-1.5	7.1%
COc1cc(/C=C(\C#N)c2nc3ccccc3[nH]2)cc(Br)c1OCc1ccccc1	u	u	u	14.7	12.3*	u
O=C1ON=C(c2ccccc2)/C1=C/c1ccc(-c2ccccc2[N+](=O)[O-])o1	0.7%	u	u	26.5	-2.4	28.2µM*
CCN(CCO)CCCC(C)Nc1ccnc2cc(Cl)ccc12 (stereo not drawn)	x	x	x	3.9	-2.7	-13.7%
O=C(CN1CCCCCC1=O)N1CCN(S(=O)(=O)c2cccs2)CC1	4.5%	x	x	3.6	0.0	7.0%
Cc1ccc(-c2c3c(=O)n(C)c(=O)n(C)c3c3n2-c2ccccc2NC3c2ccc(C)cc2O)cc1 (stereo not drawn)	x	8.1%[46.1 µM]	u	x	x	-26.0%
Cc1cnc(CNc2ccnc(-c3ccccc3Cl)n2)cn1	x	x	x	x	x	0.0%
Cc1ccccc1CSCC(=O)NCc1ccco1	3.3%	u	u	36.2*	20.7	14.4%
CCN(CCO)C(=O)C12CCC(C)(C(=O)C1)C2(C)C (stereo not drawn)	x	25.1%[14.3 µM]	-7.0%	-16.8	-1.9	1.0%
COc1cc(C(=O)NNc2nc3cc4c(cc3s2)OCO4)cc(OC)c1OC	-7.2%[8.37 µM]	-1.9%	u	-12.7	-2.3	-25.2%
COC(=O)CSC1=C(C#N)C(=O)NC(c2ccccc2)S1 (stereo not drawn)	13.2%	-18.9%	19.0%	-1.8	7.8	7.94µM*
c1cncc(-c2noc(CC3CCCCC3)n2)c1	3.5%	4.0%	2.8%[46.1 µM]	54.5*	41.1*	45.6%
COc1ccc(CNC(=O)Cn2c(=O)ccc3cc(S(=O)(=O)N4CCCC4)ccc32)cc1	x	7.5%[46.1 µM]	x	x	x	-8.2%
CN(C)C(=O)c1c(NC(=O)c2ccco2)sc2c1CCCCC2	u	10.7%	-5.3%	29.2	16.4*	-3.3%
O=S(=O)(Nc1ccc(-c2cn3ccsc3n2)cc1)c1ccc2c(c1)OCCO2	-12.7%	-1.4%	-5.0%	68.9*	12.2	70.9%
COc1cccc(/C=N/NC(N)=S)c1OCc1ccccc1Cl	u	11.8%	u	-9.3	-4.3	u
Oc1ccc(CN2CCN(Cc3ccccc3)CC2)c2cccnc12	10µM*	u	-13.1%	-15.0	-5.5	-7.5%
CCC(C(=O)OC)n1cnc2c(nnn2-c2ccc(C)cc2)c1=O (stereo not drawn)	12.7%	x	x	21.9*	12.2*	-5.8%
COc1ccc(OC)c(-c2csc(NC(=O)c3ccc(OCC4CCCO4)cc3)n2)c1 (stereo not drawn)	-11.5%	x	0.7%	40.4*	39.1*	-11.6%
CCCCC1(C)OC(=O)C(=Cc2ccc(-c3ccc(Cl)c(C(=O)O)c3)o2)C(=O)O1 (stereo not drawn)	7.8%	2.0%	1.1%[46.1 µM]	-5.9	0.4	27.5%
CN(C)c1ccnc(Oc2ccc(C(C)(C)C)cc2)c1C#N	u	u	u	72.6*	37.4*	x
COc1ccc(NC(=O)CSC2=C(C#N)C(c3ccco3)C3=C(CCCC3=O)N2)c(OC)c1 (stereo not drawn)	u	-15.2%	u	-12.7	14.2	5.4%
N#Cc1nc(-c2cccs2)oc1NCc1ccccc1Cl	-23.8%	0.5%	u	86.3*	18.1*	0.0%
Cc1ccc(CNC(=O)CN(c2ccc(Cl)cc2)S(C)(=O)=O)cc1	5.5%	x	x	x	12.1*	43.4%

Screening results (PubChem)
